Source: PubChem BioAssay (NCI)
Compounds without any hit were thinned out: in the full panel of roughly 83,000, 20% have a hit.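 Compound tested at a single concentration for 48 hours in 96-well plates; a percent growth value below 10 was scored as active.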 Unmarked numbers belong to inactive results. Active and inactive are the calls of the source.

Columns and labels:
Experiment in all cases: NCI-60 one-dose screen, 48 h (100 = growth as untreated, 0 = no growth, -100 = all killed)
Details in all cases: 10 µM
[1] = system: SR leukemia
[2] = system: OVCAR-8 ovarian
[3] = system: OVCAR-5 ovarian
[4] = system: OVCAR-4 ovarian
[5] = system: SK-OV-3 ovarian
[6] = system: IGROV1 ovarian
[7] = system: OVCAR-3 ovarian
[8] = system: HS 578T breast
[9] = system: NCI/ADR-RES ovarian
[10] = system: T-47D breast
[11] = system: BT-549 breast
[12] = system: MDA-MB-435 melanoma
[13] = system: SW-620 colon
[14] = system: MCF7 breast
[15] = system: HCT-116 colon
[16] = system: HCC-2998 colon
[17] = system: KM12 colon

SMILES	growth [1]	growth [2]	growth [3]	growth [4]	growth [5]	growth [6]	growth [7]	growth [8]	growth [9]	growth [10]	growth [11]	growth [12]	growth [13]	growth [14]	growth [15]	growth [16]	growth [17]
O=S(=O)(NCCCNc1nccc(-c2cn(-c3ccccc3)nc2-c2ccc(Cl)c(O)c2)n1)c1ccccc1	42%	59.5%	118%	71.1%	83.8%	73.5%	66.8%	67.3%	33.3%	42.9%	75.9%	68.7%	102%	33%	53.1%	91.6%	56.7%
N#Cc1c(-c2ccc(Cl)cc2)cc(-c2cc(O)ccc2O)nc1N	21.7%	1.52% (active)	86.6%	22.9%	45.2%	7.29% (active)	-17.2% (active)	27.6%	65.3%	8.26% (active)	22.6%	6.77% (active)	8.32% (active)	4.41% (active)	19.8%	52.7%	27.2%
CCn1c2ccc(O)cc2c2c(C)c3c[n+](C)ccc3c(C)c21	21.2%	32.4%	88.7%	52%	71.2%	53.8%	37.8%	-0.0943% (active)	81%	-6.62% (active)	-13% (active)	64.9%	41.3%	16.7%	33.9%	35.1%	21.5%
CCCCN(CCCC)C(=O)[C@H](CC)[C@@H]1CC[C@@H](C)[C@@H]([C@H](C)[C@@H](O)[C@@H](C)C(=O)[C@H](CC)C2O[C@]3(C=C[C@@H](O)[C@]4(CC[C@@](C)([C@H]5CC[C@](O)(CC)[C@H](C)O5)O4)O3)[C@H](C)C[C@@H]2C)O1 (some centres not stated)	27%	12.5%	24%	9.88% (active)	-8.58% (active)	20.1%	4.13% (active)	14.5%	25.4%	5.04% (active)	8.46% (active)	4.48% (active)	9.41% (active)	-14.1% (active)	2.55% (active)	2.49% (active)	20.6%
Fc1ccc2[nH]cc(-c3nc(-c4ccsc4)cs3)c2c1	86.2%	94.4%	107%	101%	80.5%	85.7%	99.8%	96.8%	80.8%	57%	96.9%	105%	94.8%	65.9%	91.5%	105%	101%
CCOC(=O)c1sc2ncnc(Nc3ccc4c(cnn4C(=O)Nc4ccc(C)c(Cl)c4)c3)c2c1C	79.2%	102%	110%	115%	97.3%	97.9%	117%	112%	105%	101%	102%	100%	102%	87.8%	88.9%	94.1%	95.4%
CC(C)(C)OC(=O)N1CCc2c(sc3ncnc(N/N=C/c4ccccc4Br)c23)C1	39.4%	71.6%	78.3%	72.9%	–	68.6%	62.9%	98.7%	71.6%	41.5%	92.3%	77.9%	55%	-12% (active)	41.6%	92.3%	92.1%
Cc1c2cnccc2c(C)c2c1c1cc(O)ccc1n2C(C)C	-17.1% (active)	7.98% (active)	69.2%	25%	-15.7% (active)	7.7% (active)	21.5%	3.64% (active)	–	3.1% (active)	-2.72% (active)	8.19% (active)	2.58% (active)	-3.2% (active)	-49.4% (active)	20.8%	–
O=C(Nc1cc([N+](=O)[O-])c2[nH]c(=O)c3ccccc3c2c1)C(F)(F)F	52.3%	77.2%	104%	92.6%	81.2%	93.6%	106%	105%	76.9%	105%	86.5%	102%	64.5%	82%	56.5%	–	87.2%
COc1ccc(-c2nn(-c3cccc(Cl)c3)cc2C=C(C#N)C#N)cc1	-61.6% (active)	24.2%	29%	7.22% (active)	-0.205% (active)	12.2%	-23.6% (active)	24.5%	2.52% (active)	21.1%	-34.8% (active)	-68.5% (active)	-2.25% (active)	-11.6% (active)	-40.9% (active)	8.75% (active)	4.48% (active)
Cc1c2cnccc2c(C)c2c1oc1ccccc12	21.2%	71.1%	82.4%	98.9%	71.2%	78.8%	98.1%	53.7%	–	77.5%	80.9%	91.6%	64.1%	43.7%	45%	84.9%	81.7%
COC(=O)C1OC1c1cc([N+](=O)[O-])ccc1OC (configuration not stated)	84.4%	105%	105%	101%	92.1%	93%	109%	111%	–	70%	107%	107%	107%	89.3%	102%	–	99.3%
N#CC1=CC2CN(Cc3ccccc3)C1C1C(=O)N(c3ccccc3)C(=O)C21 (configuration not stated)	93.4%	98.2%	101%	93.2%	97%	103%	111%	101%	91.6%	99.5%	95%	105%	95.2%	97.1%	101%	–	103%
O=c1cn[nH]c2ccc(Br)cc12	89.4%	98.8%	108%	109%	98.6%	102%	105%	99.4%	105%	83%	105%	111%	103%	105%	97.8%	–	98.7%
Cc1cc(NC(=O)c2ccc(C)c(Nc3nccc(-c4cccnc4)n3)c2)cc(-n2cnc(C)c2)c1	-22.3% (active)	61.3%	46%	-28.7% (active)	27.6%	32.3%	-7.87% (active)	5.73% (active)	59.1%	-4.71% (active)	41.1%	12.2%	50.2%	24.4%	-64.1% (active)	–	35.1%
Cc1ccc(C2=NN(c3ccc(S(C)(=O)=O)cc3)C(=O)CC2)cc1	4.47% (active)	31.8%	53.1%	60.8%	19.9%	59.2%	-14.7% (active)	-1.17% (active)	–	32.7%	11.3%	-61.2% (active)	8.58% (active)	16.2%	17.7%	47.2%	35%
C=C/C(C)=C/C[C@]1(C)[C@H](C)[C@@H](OC(=O)CCC)[C@H](O)[C@@]23C(=C[C@H](OC)C[C@@H]12)[C@@H](OC(=O)CCC)O[C@H]3OC(C)=O	-20.2% (active)	-60.4% (active)	-41.3% (active)	-2.11% (active)	–	-9.72% (active)	-86.5% (active)	-31.5% (active)	-20.4% (active)	-40% (active)	-48.3% (active)	-70.3% (active)	-61.1% (active)	9.34% (active)	-70.3% (active)	-80.7% (active)	8.41% (active)
